Experimental data taken from PubChem BioAssay (Tox21).
Where “and” joins values, the source holds several entries; their conditions need not be identical. Equal values may be shown once. Records with an inconclusive call do not appear. A call without a number means that no potency is given here. Unmarked numbers belong to inactive results. Calls of active or inactive are those of the source. The call rests on the fitted dose curve; in most records, active means well fitted curve in the direction sought with a large enough effect in the repeat runs; inconclusive means weak or mixed curves; inactive means no such curve, though single readings can be large; an effect the other way counts as inactive or inconclusive.

test: qHTS RealTime-Glo MT Cell Viability Assay in HEK293 cells - 40 hour (AID 1224874); details: RealTime-Glo luminescence; max response: hits give low values; further: nearly all actives have a fitted effect of over 50% in size
Outline: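 Kinetic, non-lysing viability readout. Seed HEK293 (600/well) with reagent, incubate 5 h at 37 C/5% CO2, pin 23 nL compound in DMSO, incubate at 37 C, read luminescence at 0, 8, 16, 24, 32, 40 h.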
Potency means the concentration at half of the fitted maximal effect.

Compound	Potency	max response
CCN(CC)C(=S)[S-].CCN(CC)C(=S)[S-].[Zn+2]	2.73 µM (active)	–
CCCCCCCCCCCCCCC(Br)C(=O)O (stereo unspecified)	–	-7.18%
O=c1oc2ccccc2c(O)c1Cc1c(O)c2ccccc2oc1=O	–	0.643%
ClC1=C(Cl)C2(Cl)C3C(Cl)C=CC3C1(Cl)C2(Cl)Cl (stereo unspecified)	49.2 µM (active) and 49 µM (active)	–
Cc1cc(C(C)(C)c2cc(C)c(O)c(C)c2)cc(C)c1O	18.9 µM (active)	–
O=C(CCl)C(Cl)Cl	17.5 µM (active)	–
Clc1ccc(CO/N=C(\Cn2ccnc2)c2ccc(Cl)cc2Cl)c(Cl)c1	21.3 µM (active)	–
O=c1c(C2CC(c3ccc(-c4ccc(Br)cc4)cc3)Cc3ccccc32)c(O)sc2ccccc12 (stereo unspecified)	–	-20.8%
CCC(C)c1cc([N+](=O)[O-])cc([N+](=O)[O-])c1OC(=O)C=C(C)C (stereo unspecified)	21.9 µM (active)	–
Nc1ccc(Cc2ccc(N)c(Cl)c2)cc1Cl	23.7 µM (active)	–
C=CCC1=C(C)C(OC(=O)C2C(C=C(C)C)C2(C)C)CC1=O (stereo unspecified)	41.2 µM (active)	–
Oc1ccc2ccc3cccc4ccc1c2c34	13.8 µM (active)	–
CC(C)(C)c1ccc(CSc2cnn(C(C)(C)C)c(=O)c2Cl)cc1	0.0069 µM (active)	–
CC(C)[C@H](C(=O)OC(C#N)c1cccc(Oc2ccccc2)c1)c1ccc(OC(F)F)cc1 (stereo partly specified)	–	-16.8%
CCN(CC)c1c([N+](=O)[O-])cc(C(F)(F)F)c(N)c1[N+](=O)[O-]	21.9 µM (active)	–
N#Cc1c(-c2ccc(Cl)cc2)[nH]c(C(F)(F)F)c1Br	1.23 µM (active)	–
CCCOCC(=Nc1ccc(Cl)cc1C(F)(F)F)n1ccnc1	48.9 µM (active)	–
O=C1c2ccccc2C(=O)C1C(=O)C(c1ccccc1)c1ccc(Cl)cc1 (stereo unspecified)	–	-21.2%
CCCCCCCCc1ccc(O)cc1	17 µM (active)	–

test: A CellTox Green Cytotoxicity Assay to monitor cytotoxicity in HEK293 cells - 24 hour (AID 1224875); details: CellTox Green fluorescence; series mostly up to 76.8 µM; further: nearly all actives have a fitted effect of over 45% in size
Outline: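 Real-time, in one plate: 600 HEK293 cells/well with dead-cell DNA dye, pinned compound after 5 h, 37 C incubation over 40 h; viable cells give no appreciable fluorescence.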

Compound	Potency
Cc1cc(C(F)(C(F)(F)F)C(F)(F)F)ccc1NC(=O)c1cccc(I)c1C(=O)NC(C)(C)CS(C)(=O)=O	inactive
ClC(Cl)=C(c1ccc(Cl)cc1)c1ccc(Cl)cc1	inactive
CCN(CC)C(=S)[S-].CCN(CC)C(=S)[S-].[Zn+2]	15.4 µM (active)
CCCCCCCCCCCCCCC(Br)C(=O)O (stereo unspecified)	inactive
O=c1oc2ccccc2c(O)c1Cc1c(O)c2ccccc2oc1=O	inactive
ClC1=C(Cl)C2(Cl)C3C(Cl)C=CC3C1(Cl)C2(Cl)Cl (stereo unspecified)	49.2 µM (active) and 49 µM (active)
Cc1cc(C(C)(C)c2cc(C)c(O)c(C)c2)cc(C)c1O	inactive
Clc1ccc(CO/N=C(\Cn2ccnc2)c2ccc(Cl)cc2Cl)c(Cl)c1	inactive
O=c1c(C2CC(c3ccc(-c4ccc(Br)cc4)cc3)Cc3ccccc32)c(O)sc2ccccc12 (stereo unspecified)	inactive
CC(=[OH+])/C=C(/C)[O-].CC(=[OH+])/C=C(\C)[O-].CC(=[OH+])/C=C(\C)[O-].[Al]	inactive
Clc1ccc(-c2ccc(Cl)c(Cl)c2Cl)c(Cl)c1Cl	inactive
CCC(C)c1cc([N+](=O)[O-])cc([N+](=O)[O-])c1OC(=O)C=C(C)C (stereo unspecified)	inactive
S=C(SSC(=S)N1CCCCC1)N1CCCCC1	inactive
Nc1ccc(Cc2ccc(N)c(Cl)c2)cc1Cl	inactive
C=CCC1=C(C)C(OC(=O)C2C(C=C(C)C)C2(C)C)CC1=O (stereo unspecified)	51.9 µM (active)
Nc1c(Oc2ccccc2)cc(O)c2c1C(=O)c1ccccc1C2=O	inactive
CC(c1ccc(O)cc1)c1ccc(O)cc1	inactive
CC(C)(C)c1ccc(CSc2cnn(C(C)(C)C)c(=O)c2Cl)cc1	inactive
CC(C)[C@H](C(=O)OC(C#N)c1cccc(Oc2ccccc2)c1)c1ccc(OC(F)F)cc1 (stereo partly specified)	inactive
COP(=S)(OC)Oc1cc(Cl)c(Br)cc1Cl	inactive
CCOP(=S)(OCC)SCCS(=O)(=O)CC	inactive
CS(=O)(=O)c1ccc(C(=O)C2C(=O)CCCC2=O)c([N+](=O)[O-])c1	44.4 µM (active)
CC[C@H]1C[C@@H]2C[C@H]3c4[nH]c5ccc(OC)cc5c4CCN(C2)[C@@H]13	inactive
Nc1ccc(Sc2ccc(N)cc2)cc1	inactive
NC(=O)c1ccc(N)nc1	inactive
CN(C)[C@@H]1C(=O)C(C(N)=O)=C(O)[C@@]2(O)C(=O)C3=C(O)c4c(O)ccc(Cl)c4[C@@](C)(O)[C@H]3C[C@@H]12	inactive
CCN(CC)c1c([N+](=O)[O-])cc(C(F)(F)F)c(N)c1[N+](=O)[O-]	inactive
